According to PubChem BioAssay (NCATS):
Results filed as inconclusive are left out. Active and inactive are the calls of the source. Unless noted, calls follow the shape of the full dose curve.

Legend:
[1] = molecular target: Estrogen receptor (Homo sapiens) (UniProt P03372); test: qHTS assay for small molecule antagonists of estrogen receptor alpha signaling (AID 588513; active = well fitted curve in the direction sought with a large enough effect in the signal ratio, with a control signal flat, not every such curve was filed as active; the % refers to the signal ratio; also: % is scaled to controls: 0 for no effect and ±100 for the full control effect)
In short: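 Cells were plated at 5000/well and incubated 4 h at 37 C. Compounds were added as 1:2 dilution series, duplicates. 17-beta-estradiol (0.5nM final) was added for 18 h before CCF4 detection.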

[2] = molecular target: Estrogen receptor (Homo sapiens) (UniProt P03372); test: qHTS assay for small molecule agonists of estrogen receptor alpha signaling (AID 588514);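 also: 0% = vehicle only and 100% = reference agonist; nearly all actives have a fitted effect of over 70% in size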
In short: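 Reporter-gene assay. […] controls beta-lactamase in HEK 293 GripTite cells; after 18 hrs with compound, CCF4 substrate is added for 2 hrs and fluorescence is read.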

[3] = qHTS assay for small molecule antagonists of peroxisome proliferator-activated receptor delta signaling (AID 588535); conditions: HEK293T PPARd-UAS-bla, beta-lactamase FRET ratio, 18 h; 460 nm channel;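 also: cells co-treated with a PPAR-delta agonist as stimulator during compound exposure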
In short: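 Cells were seeded at 4000 per well in assay medium containing 2% charcoal/dextran FBS and held 5 hrs at 37 C. Compounds were then added for 18 hrs. CCF4 substrate was applied for 2 hrs at room temperature before fluorescence reading.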

[4] = molecular target: Vitamin D3 receptor (Homo sapiens) (UniProt P11473); test: qHTS assay for small molecule antagonists of vitamin D receptor signaling (AID 588541);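 also: receptor activated by calcitriol during compound treatment; series mostly up to about 77 µM; % is scaled to controls: 0 for no effect and ±100 for the full control effect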
In short: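 VDR-UAS-bla HEK293T cells in 2% charcoal-stripped FBS were stimulated with 1-alpha,25-dihydroxyvitamin D3 (3 nM final) plus compound for 16 h at 37 C. The beta-lactamase CCF4 readout was normalized to 50 nM agonist and DMSO, and Hill fits gave IC50.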

[5] = molecular target: Vitamin D3 receptor (Homo sapiens) (UniProt P11473); test: qHTS assay for small molecule agonists of vitamin D receptor signaling (AID 588543);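 also: 0% = DMSO basal and 100% = reference agonist control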
In short: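 qHTS in agonist mode: compound titrations stimulate a VDR-driven β-lactamase reporter in HEK293T cells over 16 h at 37 °C. Response normalized to 50 nM 1α,25-dihydroxyvitamin D3 = 100%, DMSO = 0%; Hill fitting gives EC50 and maximal response.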

[6] = qHTS assay for small molecule agonists of retinoid X receptor alpha signaling (AID 588544); conditions: HEK293T RXRa-UAS-bla, beta-lactamase reporter, 18 h; 530 nm emission;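 as to activation: 0% = DMSO basal wells and 100% = reference agonist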
[7] = molecular target: Retinoic acid receptor RXR-alpha (Homo sapiens) (UniProt P19793); test: as above
[8] = molecular target: Thyroid hormone receptor beta (Homo sapiens) (UniProt P10828); test: qHTS assay for small molecule agonists of thyroid hormone receptor beta signaling (AID 588545)
In short: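 Agonist-mode beta-lactamase reporter assay, HEK 293 cells, 2% charcoal/dextran FBS; cells plated 4 hrs, compound 18 hrs at 37 C, CCF4 2 hrs RT. Normalized to 10 nM T3 (100%) and DMSO (0%); Hill fit gives EC50, efficacy.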

[9] = qHTS assay for small molecule antagonists of retinoid X receptor alpha signaling (AID 588546; active = well fitted inhibition curve with a large enough effect in the signal ratio, with a control signal flat, not every such curve was filed as active; the % refers to the signal ratio;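 also: cells stimulated with 9-cis-retinoic acid as agonist; % is scaled to controls: 0 for no effect and ±100 for the full control effect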); conditions: HEK293T RXRa-UAS-bla, beta-lactamase ratio, antagonist mode; measured here: W530 green channel, cytotoxicity proxy
In short: (§1)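 Beta-lactamase reporter inhibition, read as CCF4 fluorescence ratio (ex 405, em 460/530 nm) after 2 h at RT. HEK293T UAS-bla cells, 2500/well, were stimulated with 9-cis-RA at 500 or 100 nM final alongside test compound for 18 h at 37 C.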

[10] = molecular target: Retinoic acid receptor RXR-alpha (Homo sapiens) (UniProt P19793); test: as above; conditions: HEK293T RXRa-UAS-bla, beta-lactamase ratio, antagonist mode
In short: as §1

[11] = molecular target: Thyroid hormone receptor beta (Homo sapiens) (UniProt P10828); test: qHTS assay for small molecule antagonists of thyroid hormone receptor beta signaling (AID 588547; active = well fitted inhibition curve with a large enough effect in the signal ratio, with a control signal flat, not every such curve was filed as active; the % refers to the signal ratio;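 also: cells stimulated with 0.4 nM T3 agonist during compound exposure; series mostly up to about 77 µM; % is scaled to controls: 0 for no effect and ±100 for the full control effect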); conditions: TR-UAS-bla HEK293, beta-lactamase ratio, antagonist mode, 18 h
In short: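 TR-UAS-bla GripTite HEK293 cells in 2% charcoal/dextran FBS medium; compounds 0.59 nM to 92 uM with T3 at 0.4nM final, 18 h at 37 C. Beta-lactamase read by CCF4 fluorescence (460/530 nm); Hill fits gave IC50 and efficacy.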

[12] = qHTS assay for environmental chemicals that activate the Aryl hydrocarbon Receptor (AhR) signaling pathway (AID 651777; active = well fitted curve in the direction sought with a large enough effect; an effect the other way counts as inactive or inconclusive; also: % of control where 0% means no effect; nearly all actives have a fitted effect of over 15% in size); conditions: 1A2-DRE human hepatoma cells, luciferase, 24 h; activation: stronger effect = higher value
In short: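 1A2-DRE human hepatoma reporter line; 1,200 cells/well; cmpd or DMSO 24 h, 37 C/5% CO2; One-Glo 30 min RT; luciferase lum.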

[13] = molecular target: Peroxisome proliferator-activated receptor alpha (Homo sapiens) (UniProt Q07869); test: qHTS assay for small molecule agonists of the peroxisome proliferator-activated receptor alpha (PPARalpha) signaling pathway (AID 651778; active = well fitted curve in the direction sought with a large enough effect; an effect the other way counts as inactive or inconclusive; also: % of control where 0% means no effect); conditions: PathHunter PPARalpha complementation, chemiluminescence, 6 h; max response: stronger effect = higher value
In short: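 Enzyme-fragment complementation assay in which ligand-bound PPARalpha translocates and forms an active enzyme that generates chemiluminescence. Cells were plated overnight, exposed to compound for 6 hr at 37 C, and then given detection reagent for 60 min at room temperature.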

[14] = qHTS assay for small molecule agonists of the antioxidant response element (ARE) signaling pathway measured by Nrf2-dependant transcriptional activity (AID 720636; active = well fitted curve in the direction sought with a large enough effect in the repeat runs; an effect the other way counts as inactive or inconclusive;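 also: HepG2 cells with an ARE-driven luciferase reporter; % of control where 0% means no effect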)
In short: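 Cells: ARE-luc HepG2 with Nrf2-responsive luciferase. Medium contained 1% dialyzed FBS. Compound exposure lasted 16 hr at 37 C and 5% CO2, followed by ONE-Glo luciferase detection.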

[15] = qHTS assay for small molecule agonists of the antioxidant response element (ARE) signaling pathway measured by Nrf2-dependant transcriptional activity - cell viability counter screen (AID 720653; active = well fitted curve in the direction sought with a large enough effect in the repeat runs; an effect the other way counts as inactive or inconclusive; also: % is scaled to controls: 0 for no effect and ±100 for the full control effect); conditions: ARE-bla HepG2 viability, CellTiter-Glo ATP luminescence, 16 h; max response: stronger effect = lower value
In short: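 ARE-bla HepG2 cells treated with compounds for 16 h at 37C; this counter screen measures viability as intracellular ATP by CellTiter-Glo luminescence after 30 min at room temperature.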

[16] = qHTS assay for cell viability of HEK293 cells (AID 743288; active = well fitted curve in the direction sought with a large enough effect; an effect the other way counts as inactive or inconclusive; also: % is scaled to controls: 0 for no effect and ±100 for the full control effect; nearly all actives have a fitted effect of over 50% in size); conditions: ATP luminescence (CellTiter-Glo), 18 h; max response: stronger effect = lower value
In short: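 The Tox21 protocol used parental HEK293 cells treated for 18 h at 37 C with compounds delivered by pintool; ATP-coupled luminescence after 30 min at room temperature gave viability.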

[17] = qHTS assay for cell viability of the p53RE-bla HCT-116 cell line (AID 743292; active = well fitted curve in the direction sought with a large enough effect; an effect the other way counts as inactive or inconclusive; also: % is scaled to controls: 0 for no effect and ±100 for the full control effect; nearly all actives have a fitted effect of over 55% in size)
In short: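 HCT-116 p53RE-bla cells seeded 4,000/well; 5 h at 37 C; compound (DMSO) added; 16 h at 37 C; CellTiter-Glo added, 30 min RT; luminescence read.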

[18] = molecular target: Nuclear receptor subfamily 1 group I member 2 (Rattus norvegicus) (UniProt Q9R1A7); test: qHTS assay for small molecule activators of the rat pregnane X receptor (rPXR) signaling pathway (AID 651751; call rule not given here; also: 0% is about no effect); conditions: rPXR reporter cells, luciferase (One-Glo), 24 h
[19] = qHTS assay for small molecule activators of the human pregnane X receptor (PXR) signaling pathway (AID 720659; call rule not given here; also: 0% is about no effect)
[20] = qHTS assay for small molecule activators of the p53 signaling pathway (AID 651743; active = well fitted activation curve with a large enough effect in the signal ratio, not every such curve was filed as active; the % refers to the signal ratio; also: series mostly up to about 92 µM; % of control where 0% means no effect); conditions: HCT-116 p53RE-bla, beta-lactamase FRET ratio, 16 h; activation: stronger effect = higher value
In short: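 HCT-116 p53RE-bla, 4,000 cells/well; 5 h settle; cpd/DMSO 16 h, 37 C; LiveBLAzer B/G 2 h RT; fluorescence intensity.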

Sequence of Retinoic acid receptor RXR-alpha (Homo sapiens) (P19793 whole entry, looked up): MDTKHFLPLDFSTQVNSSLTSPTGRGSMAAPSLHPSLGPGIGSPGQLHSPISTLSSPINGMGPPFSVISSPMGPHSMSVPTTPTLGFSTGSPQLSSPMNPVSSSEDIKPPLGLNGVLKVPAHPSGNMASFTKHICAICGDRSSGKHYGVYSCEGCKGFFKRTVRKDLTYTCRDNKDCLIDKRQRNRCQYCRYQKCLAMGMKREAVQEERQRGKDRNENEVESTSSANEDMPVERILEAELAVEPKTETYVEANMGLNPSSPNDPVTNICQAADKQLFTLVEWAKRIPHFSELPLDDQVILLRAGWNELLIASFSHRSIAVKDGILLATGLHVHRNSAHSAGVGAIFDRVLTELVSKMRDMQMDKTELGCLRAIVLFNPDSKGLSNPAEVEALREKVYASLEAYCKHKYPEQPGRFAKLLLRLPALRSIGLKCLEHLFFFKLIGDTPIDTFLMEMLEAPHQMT
Sequence of Estrogen receptor (Homo sapiens) (P03372 whole entry, looked up): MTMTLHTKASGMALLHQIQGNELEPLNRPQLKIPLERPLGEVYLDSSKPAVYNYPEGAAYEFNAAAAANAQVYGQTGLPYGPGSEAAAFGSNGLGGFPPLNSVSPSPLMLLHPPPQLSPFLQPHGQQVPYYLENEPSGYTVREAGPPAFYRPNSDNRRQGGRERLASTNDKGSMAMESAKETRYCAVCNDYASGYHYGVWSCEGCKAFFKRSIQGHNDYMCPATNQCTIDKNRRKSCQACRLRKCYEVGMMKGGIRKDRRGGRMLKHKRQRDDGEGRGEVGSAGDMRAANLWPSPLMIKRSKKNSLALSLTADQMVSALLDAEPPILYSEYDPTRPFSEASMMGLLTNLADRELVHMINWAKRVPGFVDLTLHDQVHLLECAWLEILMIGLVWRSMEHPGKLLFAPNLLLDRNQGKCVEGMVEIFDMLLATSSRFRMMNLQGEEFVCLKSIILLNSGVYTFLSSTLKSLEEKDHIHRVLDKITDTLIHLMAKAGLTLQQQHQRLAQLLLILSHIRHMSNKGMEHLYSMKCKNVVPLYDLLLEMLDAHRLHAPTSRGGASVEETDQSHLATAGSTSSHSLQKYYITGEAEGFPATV
Sequence of Thyroid hormone receptor beta (Homo sapiens) (P10828 whole entry, looked up): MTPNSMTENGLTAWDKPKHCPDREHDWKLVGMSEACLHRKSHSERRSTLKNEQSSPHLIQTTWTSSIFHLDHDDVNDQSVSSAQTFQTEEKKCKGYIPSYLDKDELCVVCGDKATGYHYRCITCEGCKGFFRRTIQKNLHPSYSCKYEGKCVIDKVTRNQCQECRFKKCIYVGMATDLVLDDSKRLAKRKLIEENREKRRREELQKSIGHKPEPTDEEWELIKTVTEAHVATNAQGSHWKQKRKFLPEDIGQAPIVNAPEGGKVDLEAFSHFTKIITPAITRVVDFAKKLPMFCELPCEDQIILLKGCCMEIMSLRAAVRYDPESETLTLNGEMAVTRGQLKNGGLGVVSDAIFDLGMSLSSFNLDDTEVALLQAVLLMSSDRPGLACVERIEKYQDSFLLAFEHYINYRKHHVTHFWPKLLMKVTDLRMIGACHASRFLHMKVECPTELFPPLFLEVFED
Sequence of Vitamin D3 receptor (Homo sapiens) (P11473 whole entry, looked up): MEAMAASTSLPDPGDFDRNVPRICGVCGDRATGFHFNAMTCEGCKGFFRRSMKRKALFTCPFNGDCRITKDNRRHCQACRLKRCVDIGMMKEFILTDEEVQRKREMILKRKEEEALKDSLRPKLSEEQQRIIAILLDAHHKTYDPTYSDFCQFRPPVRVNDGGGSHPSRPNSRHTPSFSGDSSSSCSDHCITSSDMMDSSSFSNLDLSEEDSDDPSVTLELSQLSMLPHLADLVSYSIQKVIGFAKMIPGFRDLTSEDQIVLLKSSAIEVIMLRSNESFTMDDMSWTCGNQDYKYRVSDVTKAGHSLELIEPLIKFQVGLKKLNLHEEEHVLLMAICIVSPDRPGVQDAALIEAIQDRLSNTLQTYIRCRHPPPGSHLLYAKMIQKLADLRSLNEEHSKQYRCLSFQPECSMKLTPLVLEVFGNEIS
Sequence of Nuclear receptor subfamily 1 group I member 2 (Rattus norvegicus) (Q9R1A7 whole entry, looked up): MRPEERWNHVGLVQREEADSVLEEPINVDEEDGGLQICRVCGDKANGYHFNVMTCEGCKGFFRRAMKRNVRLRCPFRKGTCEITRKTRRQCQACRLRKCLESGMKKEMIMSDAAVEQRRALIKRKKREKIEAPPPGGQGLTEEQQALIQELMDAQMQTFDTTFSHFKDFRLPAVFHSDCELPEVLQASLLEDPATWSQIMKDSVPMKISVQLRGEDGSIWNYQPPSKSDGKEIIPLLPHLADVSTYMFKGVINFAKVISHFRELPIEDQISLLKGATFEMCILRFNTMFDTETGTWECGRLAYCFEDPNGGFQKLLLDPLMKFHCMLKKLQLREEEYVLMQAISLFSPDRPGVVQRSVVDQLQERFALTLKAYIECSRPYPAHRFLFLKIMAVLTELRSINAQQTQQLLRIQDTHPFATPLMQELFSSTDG
Sequence of Peroxisome proliferator-activated receptor alpha (Homo sapiens) (Q07869 whole entry, looked up, the tested form may be a part): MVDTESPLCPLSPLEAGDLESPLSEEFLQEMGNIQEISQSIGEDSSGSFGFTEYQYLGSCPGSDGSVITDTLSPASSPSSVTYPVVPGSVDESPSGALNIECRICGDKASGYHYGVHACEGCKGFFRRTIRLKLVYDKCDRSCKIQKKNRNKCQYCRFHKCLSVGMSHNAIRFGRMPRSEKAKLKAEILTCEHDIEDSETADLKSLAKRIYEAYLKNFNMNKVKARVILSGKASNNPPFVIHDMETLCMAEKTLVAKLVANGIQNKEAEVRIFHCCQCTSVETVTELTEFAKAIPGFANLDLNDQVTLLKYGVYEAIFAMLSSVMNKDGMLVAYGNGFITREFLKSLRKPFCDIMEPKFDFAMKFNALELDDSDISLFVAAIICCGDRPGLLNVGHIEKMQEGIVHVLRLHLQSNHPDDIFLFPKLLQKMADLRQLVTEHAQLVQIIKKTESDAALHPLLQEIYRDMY

Compound | Potency [1] | Potency [2] | max response [3] [%] | Potency [4] | outcome [5] | max response [6] [%] | Potency [7] | Potency [8] | max response [9] [%] | max response [10] | activity change % (negative = inhibition) [11] | activation [12] | max response [13] | Potency [14] | max response [15] | max response [16] | Potency [17] | max response [18] | outcome [19] | activation [20]
O=C(OCC1CCC2OC2C1)C1CCC2OC2C1 (centres undefined) | inactive | inactive | -2.67 | inactive | inactive | -10.9 | inactive | inactive | 1.3 | -6.03% (inactive) | 1.74% (inactive) | 1.05% (inactive) | 0.673% (inactive) | inactive | -4.32% (inactive) | -11.2% (inactive) | inactive | 1.7% (inactive) | inactive | 
c1ccc(-c2ccc(-c3ccccc3)cc2)cc1 | inactive | inactive | -0.983 | inactive | inactive |  |  | inactive | -5.51 | 1.88% (inactive) | 2.31% (inactive) | 6.5% (inactive) | -0.186% (inactive) |  | -5.82% (inactive) | -2.69% (inactive) | inactive |  | inactive | 
CCCCCCCCCCCC(=O)N(C)CC(=O)O | inactive | inactive |  |  |  | 21.8 | inactive | inactive | 7.91 | 6.82% (inactive) | 5.42% (inactive) | 0.0412% (inactive) |  | inactive | 19.7% (inactive) | -6.6% (inactive) | inactive | -2.95% (inactive) | inactive | 
COC(=O)c1ccc(C(=O)OC)cc1 | inactive | inactive |  | inactive | inactive | -4.51 | inactive | inactive | -0.742 | -16.3% (inactive) |  | 2.27% (inactive) | -0.437% (inactive) | inactive | -4.69% (inactive) | -3.92% (inactive) | inactive | 2.11% (inactive) |  | -5.18% (inactive)
Cc1cc(C)c(N)c(Cl)c1 | inactive | inactive | 24.2 | inactive | inactive | -1.71 | inactive | inactive |  |  | -1.82% (inactive) | -1.79% (inactive) | -1.91% (inactive) |  | 2.61% (inactive) |  | inactive | -0.981% (inactive) | inactive | -7.91% (inactive)
CCCOC(=O)c1ccc(C(=O)OCCC)nc1 | inactive |  |  | inactive | inactive |  |  |  | 6.56 | -17.9% (inactive) |  | -2.64% (inactive) | -0.236% (inactive) |  | 22.4% (inactive) | -23.4% (inactive) |  | -3.51% (inactive) | inactive | -3.13% (inactive)
